Results taken from PubChem BioAssay AID463173 (ICCB-Longwood Screening Facility, Harvard Medical School, 2010).
Among all 52,000 compounds or so, about 4,300 (8.3%) were called active. This excerpt belongs to a sample that is enriched for actives. Unmarked numbers belong to inactive results. Cut-off read from the data, not from the text of the source: active = survival mostly below about 52% (no sharp cut-off); inactive = mostly above about 56%.

tested on: DeltatarO mutant; experiment: growth inhibition of S. aureus wild type versus tarO mutant, primary screen, teichoic acid synthesis inhibitors, RN4220, OD600 (AID 463173); conditions: OD600, 18 h, stronger effect = lower value, screened at 18.75 µg/mL (by protocol)

Point of comparison: `CCCCOc1ccc(C(=O)NCCc2sc(-c3ccc(OC)c(OC)c3)nc2C)cc1`, survival 72%. Against it:
- O=c1c(N2CCc3ccccc3C2)csc2ccc(Br)cc12 — higher, 78%
- Cc1cc(C)c(S(=O)(=O)Nc2ccc(-c3ccc(N4CCCCCC4)nn3)cc2)c(C)c1 — higher, 84%
- O=C1CC(C(=O)NCc2ccccc2)N=C(N2CCCCC2)N1 (stereo unspecified) — higher, 97%
- Cc1cc(C)cc(NC(=O)CN(C)S(=O)(=O)c2ccc3c(c2)CCC(=O)N3)c1 — higher, 90%
- CCCCOC(=O)OC1CCS(=O)(=O)C1 (stereo unspecified) — lower, 66%
- Cc1cccc(-n2cc(-c3ccccc3)c3c(NC(C)C)ncnc32)c1 — higher, 107%
- Nc1ccc2nc(C(F)(F)F)[nH]c2c1 — higher, 95%
- CC(C)C(=O)Nc1cccc(-c2nc3ccccc3o2)c1 — higher, 112%
- CC(Oc1ccccc1F)C(=O)Nc1ccc(-c2nc3ccccc3s2)cc1 (stereo unspecified) — higher, 107%
- Cc1ccc(C(=O)Nc2cccc(-c3nc4ccccc4o3)c2)c(Cl)c1 — lower, 53%
- Cc1cc2oc(C(=O)Nc3cccc(-c4nc5ccccc5o4)c3)c(C)c2cc1Cl — higher, 80%
- CC(=O)Nc1cccc(-c2nc3ccccc3o2)c1 — higher, 107%
- COc1ccccc1OC(C)C(=O)Nc1ccc(-c2nc3ccccc3s2)cc1 (stereo unspecified) — lower, 64%
- COc1ccc(-c2cn3nc(N4CCCC(C(=O)Nc5cccc(Cl)c5C)C4)sc3n2)cc1 (stereo unspecified) — higher, 82%
- COc1ccc(-n2ncc(C(=O)NCCCN3CCCCC3)c2C2CCN(C(=O)OC(C)(C)C)CC2)cc1 — higher, 73%
- CCCOc1ccc(C(=O)Nc2ccc3oc(-c4ccncc4)nc3c2)cc1 — lower, 62%
- Cc1cccc(-c2cc(NC(=O)c3ccccc3C)n(-c3ccccc3)n2)c1 — higher, 80%
- Cc1nc2sc(C(=O)N(C)c3ccccc3)c(NC(=O)c3ccccc3Cl)c2c(C)c1C — lower, 57%
- CCCCCn1c(=O)[nH]c2cc(C(=O)NCc3ccc(Cl)cc3)ccc2c1=O — lower, 71%
- COc1cccc2cc(-c3csc(-c4ccc(Cl)cc4)n3)c(=O)oc12 — higher, 99%
- CCN1CCN(Cc2c(O)ccc3oc(C)c(C(=O)Nc4ccc(OC)c(Cl)c4)c23)CC1 — lower, 66%
- COc1ccc(NC(=O)c2c(C)oc3ccc(O)c(CN4CCCC(C)C4)c23)cc1 (stereo unspecified) — higher, 87%
- COc1ccc(NC(=O)c2c(C)oc3ccc(O)c(CN4CCCC4)c23)cc1Cl — higher, 80%
- COc1ccc(NC(=O)c2c(C)oc3ccc(O)c(CN4CCCCCC4)c23)cc1Cl — higher, 94%
- COc1ccc(CCNCc2c(C(=O)O)c(C)n(Cc3c(F)cccc3Cl)c2C)cc1OC — higher, 121%
- CCCCOC(=O)c1ccc(NC(=O)Cn2nnc3sc4c(c3c2=O)CCCC4)cc1 — lower, 67%
- Cc1ccc(CCNS(=O)(=O)c2c(C)nc3sc(C)c(C)n3c2=O)cc1 — higher, 82%
- CCCNC(=O)c1cnc2sc(N3CCCCCC3)nn2c1=O — higher, 78%
- COc1ccc(CNC(=O)c2ccc(NC(=O)N3CCSc4ncccc43)cc2)cc1 — higher, 84%
- COc1ccc(OC)c(-n2c3c(cc(-c4nc(-c5ccc(Cl)cc5)cs4)c2=O)C(=O)CC(C)(C)C3)c1 — higher, 75%
- CCOc1ccc(C(=O)Nc2ccc3oc(-c4ccc(Br)cc4)nc3c2)cc1 — lower, 68%
- CCc1ccc2oc(-c3ccc(NC(=O)c4cccc(Cl)c4Cl)cc3)nc2c1 — lower, 63%
- CC(C)c1ccc2oc(-c3ccc(NC(=O)c4cc5ccccc5o4)cc3)nc2c1 — lower, 48%
- CCc1ccc2oc(-c3cccc(NC(=O)c4ccc(-c5cccc([N+](=O)[O-])c5)o4)c3)nc2c1 — lower, 58%
- COc1ccc(-c2nc3cc(NC(=O)c4cc5ccccc5o4)ccc3o2)cc1 — lower, 62%
- CCOc1ccc(C(=O)Nc2ccc(-c3nc4cc(CC)ccc4o3)cc2)cc1 — lower, 61%
- Cc1cc2nc(-c3ccc(NC(=O)c4cc5ccccc5o4)cc3)oc2cc1C — lower, 51%
- CCc1ccc2oc(-c3cccc(NC(=O)COc4ccccc4Cl)c3)nc2c1 — lower, 57%
- COc1ccc2c(c1)c1c(c(=O)n(-c3ccc(F)c(Cl)c3)c(=O)n1Cc1ccccc1C)n2C — higher, 83%
- COc1ccc(-n2ccnc2SCC(=O)Nc2cccc(OC)c2)cc1 — higher, 98%
- Cc1cc(=O)[nH]c2nnc(SCC(=O)Nc3ccc(OC(F)(F)F)cc3)n12 — higher, 74%
- CCc1ccc(CNC(=O)c2ccc(-n3c(C)cc4c3CCC(C)C4)cc2)cc1 (stereo unspecified) — higher, 123%
- Cc1ccn2c(=O)cc(CSc3nnc(C)s3)nc2c1 — higher, 77%
- COc1ccc(-c2cc(OC(=O)c3cccc(Cl)c3)c3c(C)oc(C)c3c(=O)c2)cc1 — higher, 132%
- COc1ccc(S(=O)(=O)N2CCN(c3cccc(C)c3C)CC2)c2ccccc12 — higher, 152%
- CCCN1CCN(c2ncc3c(n2)CCN(Cc2ccc(OC)c(OC)c2OC)C3)CC1 — higher, 83%
- Cc1ccc(-c2nc3cc(NC(=O)c4cc5ccccc5o4)ccc3o2)cc1 — the same, 72%
- O=C(Nc1ccc(-c2nc3cc(Cl)ccc3o2)cc1)c1cc2ccccc2o1 — lower, 52%
- O=C(O)CC(NC(=O)Cc1ccccc1)c1ccccc1 (stereo unspecified) — higher, 99%
- O=C1CCCc2cc(S(=O)(=O)NCC3CCC(C(=O)NCc4ccccc4Cl)CC3)ccc2N1 (stereo unspecified) — lower, 71%
- COC(=O)c1ccc(NC(=O)c2cccc3c2C(=O)N(C2CCCCC2)C3)cc1 — higher, 80%
- COc1cc(NC(=O)c2cccc3c2C(=O)N(C2CCCCC2)C3)cc(OC)c1OC — lower, 53%
- COc1cc(NC(=O)c2cccc3c2C(=O)N(C2CCCCC2)C3)cc(OC)c1 — higher, 90%
- O=C(Nc1c(Cl)cccc1Cl)c1cccc2c1C(=O)N(C1CCCCC1)C2 — higher, 78%
- Cc1cccc(C2CC(=O)Nc3cc4c(cc32)OCO4)c1 (stereo unspecified) — higher, 77%
- CCCCN(Cc1ccccc1)C(=O)CN(C)S(=O)(=O)c1ccc2c(c1)c(=O)n(C)c(=O)n2C — higher, 128%
- Cc1ccc(C)c(Nc2nnc(-c3ccc(C)c(S(=O)(=O)N4CCN(C)CC4)c3)c3ccccc23)c1 — higher, 84%
- COC(=O)c1cc2sccc2n1Cc1ccc(F)cc1 — higher, 124%
- COC(=O)c1cc2sccc2n1Cc1nc(-c2ccc(Cl)cc2)oc1C — higher, 90%
- COC(=O)c1cc2sc(C)cc2n1Cc1nc(-c2ccc(C)cc2)oc1C — higher, 109%
- COC(=O)c1cc2sc(Cl)cc2n1Cc1nc(-c2ccc(OC)cc2)oc1C — the same, 72%
- COC(=O)CNC(=O)c1cc2sccc2n1Cc1ccccc1 — higher, 97%
- COC(=O)c1cc2sccc2n1Cc1nc(-c2cccc(Cl)c2)oc1C — higher, 83%
- Cc1ccc(C2=NNC(c3cccnc3)=Nc3ccc(F)cc32)o1 — higher, 96%
- COc1ccc(Cl)cc1NC(=O)N1CCC(CN2CCCCCC2)CC1 — higher, 79%
- CN(C)c1ccc(/C=C(/NC(=O)c2ccccc2)C(N)=O)cc1 — higher, 86%
- Cc1ccc(NC(=O)C2CCCN(c3cnccn3)C2)cc1Cl (stereo unspecified) — higher, 75%
- C=CCNC(=O)CN1CCC(n2nnc3cc(C(F)(F)F)ccc32)CC1 — higher, 79%
- COc1ccc(-c2cc(C(F)(F)F)n3nc(C(=O)Nc4ccccc4SC)cc3n2)cc1OC — higher, 148%
- CCOC(=O)c1cnn2c(C(F)(F)F)cc(-c3ccc(Br)cc3)nc12 — higher, 102%
- COC(=O)c1cnn2c(C(F)(F)F)cc(-c3ccccc3)nc12 — lower, 68%
- COc1ccc(-c2cc(C(F)(F)F)n3nc(C(=O)Nc4cccc(Cl)c4Cl)cc3n2)cc1OC — higher, 123%

For `Cc1nc2nc(C(F)(F)F)[nH]c2cc1Br`, the survival was 4% (active).
For `COc1ccccc1OC(C)C(=O)Nc1cccc(-c2nc3ccccc3s2)c1` (stereo unspecified), the survival was 37% (active).
With `COc1ccccc1OC(C)C(=O)Nc1cccc(-c2nc3ccccc3o2)c1` (stereo unspecified) the survival was 18% (active).
In the case of `Cc1cc(OC(C)C(=O)Nc2cccc(-c3nc4ccccc4o3)c2)cc(C)c1Cl` (stereo unspecified), the survival is reported as 46% (active).
For `COc1ccc(NC(=O)c2c(C)oc3ccc(O)c(CN4CCC(C)CC4)c23)cc1Cl`, the survival was 55% (active).
For `COc1ccc(NC(=O)c2c(C)oc3ccc(O)c(CN4CCCC(C)C4)c23)cc1Cl` (stereo unspecified), the survival was 52% (active).
With `CCc1ccc2oc(-c3cccc(NC(=O)c4cc5ccccc5o4)c3)nc2c1` the survival was 14% (active).
In the case of `CCc1ccc2oc(-c3cccc(NC(=O)C(C)(C)Oc4ccc(Br)cc4)c3)nc2c1`, the survival is reported as 36% (active).
With `CCC(C)c1ccc2oc(-c3ccc(NC(=O)c4cc5ccccc5o4)cc3)nc2c1` (stereo unspecified) the survival was 46% (active).
`CCc1ccc2oc(-c3ccc(N)cc3)nc2c1` was tested, and the survival was 34% (active).
In the case of `CCc1ccc2oc(-c3ccc(NC(=O)c4cc5ccccc5o4)cc3)nc2c1`, the survival is reported as 40% (active).
For `CC(C)c1ccc(NC(=O)c2cccc3c2C(=O)N(C2CCCCC2)C3)cc1`, the survival was -10% (active).
For `Cc1cc(C)cc(NC(=O)c2cccc3c2C(=O)N(C2CCCCC2)C3)c1`, the survival was 33% (active).
In the case of `COC(=O)c1cc2sccc2n1Cc1ccccc1`, the survival is reported as 35% (active).
`COC(=O)c1cc2sccc2n1Cc1nc(-c2ccc(C)cc2)oc1C` was tested, and the survival was 28% (active).
In the case of `CCc1cc2c(cc(C(=O)OC)n2Cc2nc(-c3ccc(C)cc3)oc2C)s1`, the survival is reported as 26% (active).
`CCc1ccccc1NC(=O)c1cc2nc(-c3ccc(OC)c(OC)c3)cc(C(F)(F)F)n2n1` was tested, and the survival was 52% (active).
`CCc1ccccc1NC(=O)c1cnn2c(C(F)(F)F)cc(-c3ccc(OC)c(OC)c3)nc12` was tested, and the survival was 46% (active).
